In PubChem BioAssay:
Activity calls are given as the source filed them.

How the values were obtained:
[1] = compound effects on lung adenocarcinoma cell viability – A549, calcein-AM fluorescence, 48 h, basal, profiling panel (AID 1162); details: higher = more signal
[2] = compound effects on differentiated 3T3-L1 adipocyte viability – cell-based, 3T3-L1 adipocytes, calcein-AM fluorescence, 48 h, basal, profiling panel (AID 1163); details: 3T3-L1 adipocytes viability, higher = more signal
[3] = compound effects on hepatocellular carcinoma cell viability – HepG2, calcein-AM fluorescence, 48 h, basal, profiling panel (AID 1164); details: higher = more signal
[4] = compound effects on multiple myeloma cell viability – MM1S, calcein-AM fluorescence, 48 h, basal, profiling panel (AID 1165); details: higher = more signal;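 note: viability of MM1S multiple myeloma cells under basal unstimulated conditions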
[5] = calcein-AM signal in unstimulated myeloma cells – cell-based, calcein-AM fluorescence, 48 h, PK04 Diversity Set, profiling panel (AID 1166); details: RPMI8226 myeloma viability, higher = more signal;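 note: cells grown under basal conditions without added stimulus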
[6] = JC-1 mitochondrial signal, unstimulated HepG2 cells – cell-based, JC-1 fluorescence, 24 h, 100 nL compound, profiling panel (AID 1167); details: HepG2 mitochondrial potential, higher = more signal
[7] = JC-1 mitochondrial signal, unstimulated adipocytes – cell-based, JC-1 fluorescence, 3T3-L1 adipocytes, 24 h, 100 nL compound, profiling panel (AID 1168); details: JC-1 mitochondrial fluorescence, higher = more signal, called active from +8 up or from −8 down
[8] = JC-1 mitochondrial signal, unstimulated myeloma cells – cell-based, JC-1 fluorescence, RPMI8226, 24 h, 100 nL compound, profiling panel (AID 1169); details: JC-1 mitochondrial potential fluorescence, higher = more signal
[9] = JC-1 mitochondrial signal, unstimulated MM1S myeloma – cell-based, JC-1 fluorescence, 24 h, 100 nL compound, profiling panel (AID 1170); details: MM1S mitochondrial potential, higher = more signal
[10] = resazurin metabolic signal in A549 cells – cell-based, resazurin fluorescence, 24 h, PK04 Diversity Set, profiling panel (AID 1171); details: A549 viability, higher = more signal, called active from +8 up or from −8 down
Note: test concentration not given here.

SMILES | z-score [1] | z-score [2] | z-score [3] | z-score [4] | z-score [5] | z-score [6] | z-score [7] | z-score [8] | z-score [9] | z-score [10]
NC(=O)NCC#Cc1ccc2c(c1)[C@]1(C(=O)N2)[C@H](c2ccc(O)cc2)N2[C@H](c3ccccc3)[C@H](c3ccccc3)OC(=O)[C@H]2[C@@H]1C(=O)N1CCCCCCC1 | 1.21 | 0.139 | 1.23 | 0.561 | 0.597 | -1.08 | 1.04 (inactive) | -0.578 | -0.413 | -0.118 (inactive)
C[C@@H](c1ccccc1)N1C(=O)[C@H]2[C@H]3[C@H](O)C=CC(=O)[C@@H]3CC[C@H]2C1=O | -0.0257 | 0.0344 | 0.628 | -0.438 | -0.136 | 0.457 | 0.715 (inactive) | 0.04 | 0.711 | 0.165 (inactive)
CCN1C(=O)[C@H]2[C@H]3[C@H](O)[C@H](O)CC(=NOC[C@@H](C)[C@H](OCc4ccccc4)C(C)C)[C@@H]3CC[C@H]2C1=O | -0.0364 | 0.387 | -0.755 | -1.76 | -1.24 | -1.39 | -2.19 (inactive) | -0.279 | -0.187 | -0.295 (inactive)
COC(=O)CC=C[C@@H](C)[C@@H](C=NO[C@H](C)c1cn([C@@H]2COC[C@H]2O)nn1)OC | 0.947 | -0.0678 | 0.185 | 0.415 | -0.507 | 1.2 | -0.39 (inactive) | 0.146 | -0.469 | -0.567 (inactive)
C=C(COC)/C(=C/C[C@H](OC(=O)c1ccncc1)c1ccc(CO)o1)c1cc(C(=O)OC)ccc1OC | -1.2 | -0.256 | -0.981 | -0.43 | -0.111 | -0.47 | -1.01 (inactive) | 0.126 | 0.00652 | 0.451 (inactive)
C#C[C@@H](CC)O[Si](C#Cc1ccc(Oc2ccccc2)cc1)(C(C)C)C(C)C | -2.96 | -1.01 | -2.63 | -2.97 | -4.2 | -2.29 | -0.068 (inactive) | -0.291 | -1.11 | -0.936 (inactive)
CC(=O)O[C@H]1C2=C(C(=O)[C@@H]3O[C@@H]31)[C@H]1C(C)O[C@@H]2[C@@]23C(=O)[C@@H]4O[C@@H]4[C@@H](O)C2=CO[C@H](C)[C@@H]13 (stereo not given in full) | -0.192 | -0.392 | -1.54 | -3 | -2.64 | -1.92 | -0.78 (inactive) | 0.151 | -1.05 | 0.4 (inactive)
O=C1[C@H]2[C@H]3[C@H](O)[C@H](O)CC(=NO[C@@H]4O[C@H](CO)[C@@H](O)[C@H](O)[C@H]4O)[C@@H]3CC[C@H]2C(=O)N1c1ccc(F)cc1F | -0.234 | 0.269 | -0.87 | 0.506 | -0.165 | 0.717 | 0.738 (inactive) | -0.079 | 0.256 | -0.126 (inactive)
O=C(NN=C1C[C@@H](O)[C@@H](O)[C@@H]2[C@@H]3C(=O)N(c4cccc(Oc5ccccc5)c4)C(=O)[C@@H]3CC[C@H]12)OCc1ccccc1 | -0.207 | -0.205 | -0.943 | 0.693 | -0.363 | 0.559 | -1.15 (inactive) | 0.0901 | -0.0387 | -0.103 (inactive)
COC(=O)CC1OC1[C@H](C)[C@@H](OC)C(C)C (stereo not given in full) | 0.285 | 0.0498 | 1.66 | -3.45 | 0.045 | 1.74 | 0.269 (inactive) | 0.666 | -0.796 | -0.292 (inactive)
CO[C@H]1COC(=O)[C@@H]2CCCN2C(=O)[C@@H](C)COC(=O)CC=C[C@@H]1C | 0.12 | -0.142 | -0.364 | -0.122 | 0.358 | 0.00983 | -0.418 (inactive) | 0.604 | 0.0689 | 0.314 (inactive)
COCCOC(=O)N1C(=O)[C@@]2(c3cc(C#Cc4ccc(OC)cc4)ccc31)[C@H](c1ccc(O)cc1)N1[C@H](c3ccccc3)[C@H](c3ccccc3)OC(=O)[C@H]1[C@@H]2C(N)=O | -0.64 | 0.38 | -0.531 | -2.08 | -3.7 | -1.74 | 0.563 (inactive) | -0.896 | -0.721 | -1.51 (inactive)
COc1ccc(O[C@H]2C=C[C@@H](c3ccccc3)O[C@@H]2COC(=O)CCC(C)=NO[C@H](C)c2cn([C@@H]3COC[C@H]3O)nn2)cc1 | -1.24 | -0.547 | -1.22 | -0.913 | -1.22 | -1.63 | -1.03 (inactive) | 0.923 | -1.25 | 1.47 (inactive)
CCCC=C(CCC)[C@@H](NC(=O)c1ccc(-c2ccccc2)cc1)c1ccc(C(=O)OC)cc1 | -1.34 | -1.51 | -0.166 | -0.116 | -1.62 | -3.18 | 0.393 (inactive) | -0.834 | -1.29 | 0.747 (inactive)
